The source made the active and inactive calls. Calls follow the shape of the dose curve; as a rule, active = well fitted curve in the direction sought with a large enough effect; inconclusive = small, poorly fitted or top-dose-only effect, or another doubt; inactive = no such curve, though single readings can be large or run the other way.

The target of the test is Hexokinase-4 (Homo sapiens) + Glucokinase regulatory protein (Homo sapiens) (UniProt P35557+Q14397). In words: qHTS assay for inhibitors of recombinant human GCK-GKRP interaction: Diaphorase-coupled assay (AID 743205). As to conditions: G6PDH/diaphorase resorufin fluorescence; series mostly up to 57.5 µM. The method, boiled down: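 Inhibitors of the GCK–GKRP complex relieve GKRP suppression of GCK, detected through a G6PDH–diaphorase cascade reducing resazurin. Human GST-GCK and FLAG-GKRP are used at 10 nM with 5 mM glucose and 0.4 mM ATP.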
Sequence of Hexokinase-4 (Homo sapiens) + Glucokinase regulatory protein (Homo sapiens) (P35557 whole entry, looked up): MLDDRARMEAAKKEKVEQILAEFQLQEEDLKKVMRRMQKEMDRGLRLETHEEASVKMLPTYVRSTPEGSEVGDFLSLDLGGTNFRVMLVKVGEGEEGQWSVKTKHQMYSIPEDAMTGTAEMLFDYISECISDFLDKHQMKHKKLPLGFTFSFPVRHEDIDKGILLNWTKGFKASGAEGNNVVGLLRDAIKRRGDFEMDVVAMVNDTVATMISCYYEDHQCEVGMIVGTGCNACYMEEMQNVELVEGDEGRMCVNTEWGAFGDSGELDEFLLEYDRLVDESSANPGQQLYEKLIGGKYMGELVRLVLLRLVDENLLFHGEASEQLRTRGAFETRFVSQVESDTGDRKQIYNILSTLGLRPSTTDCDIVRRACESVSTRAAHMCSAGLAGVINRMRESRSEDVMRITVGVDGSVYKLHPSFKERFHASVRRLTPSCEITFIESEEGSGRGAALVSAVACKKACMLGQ
Sequence of Hexokinase-4 (Homo sapiens) + Glucokinase regulatory protein (Homo sapiens) (Q14397 whole entry, looked up): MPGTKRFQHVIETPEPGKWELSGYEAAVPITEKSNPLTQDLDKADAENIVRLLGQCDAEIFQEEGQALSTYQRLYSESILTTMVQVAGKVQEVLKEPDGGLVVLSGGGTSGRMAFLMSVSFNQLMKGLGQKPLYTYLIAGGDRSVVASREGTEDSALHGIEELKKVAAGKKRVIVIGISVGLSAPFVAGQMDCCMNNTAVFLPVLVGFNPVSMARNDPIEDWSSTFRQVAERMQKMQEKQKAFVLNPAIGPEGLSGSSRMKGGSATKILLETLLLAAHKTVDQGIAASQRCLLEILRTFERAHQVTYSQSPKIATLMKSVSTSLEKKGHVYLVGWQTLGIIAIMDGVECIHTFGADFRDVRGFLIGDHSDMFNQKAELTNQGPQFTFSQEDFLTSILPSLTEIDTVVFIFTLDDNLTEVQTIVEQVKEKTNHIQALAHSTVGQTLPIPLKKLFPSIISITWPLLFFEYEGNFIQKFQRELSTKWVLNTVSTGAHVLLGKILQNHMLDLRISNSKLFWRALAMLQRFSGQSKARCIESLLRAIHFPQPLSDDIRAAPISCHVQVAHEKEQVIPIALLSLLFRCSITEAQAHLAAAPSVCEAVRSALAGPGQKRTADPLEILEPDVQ
For orientation: qHTS replaces the single test concentration by a dilution series.
In the case of `CNCCC(Oc1ccc(C(F)(F)F)cc1)c1ccccc1` (stereo not given), the result was inactive.

On to `CN(C)CC[C@@H](c1ccc(Cl)cc1)c1ccccn1`, for which the outcome was inactive.

`O=C1N=C(O)CN1/N=C/c1ccc(-c2ccc([N+](=O)[O-])cc2)o1`: the result was inactive.

Regarding `COCCOC(=O)C1=C(C)NC(C)=C(C(=O)OC/C=C/c2ccccc2)C1c1cccc([N+](=O)[O-])c1` (stereo not given), the result was inactive.

As for `Nc1ncnc2c1ncn2[C@@H]1O[C@H](CO)[C@@H](O)[C@H]1O`, the outcome was inactive.

As for `CCN(CC)CCOC(=O)C1(C2CCCCC2)CCCCC1`, the result was inactive.

As to `NC1CCN(c2cccc(Cl)n2)CC1`, the outcome was inactive.

On to `C#CCN(C)Cc1ccccc1`, for which the outcome was inactive.

`CSc1ccc2c(c1)N(CCC1CCCCN1C)c1ccccc1S2` (stereo not given): the outcome was inactive.

Turning to `CCN(CC)C(C)CN1c2ccccc2Sc2ccccc21` (stereo not given), the outcome was inactive.
